We go through 16 compounds from PubChem BioAssay (NCI).

What all share (assay): NCI-60 one-dose screen, 48 h (100 = growth as untreated, 0 = no growth, -100 = all killed)
One test deals with NCI-H23 lung. The conditions noted are these: 10 µM unless noted.
Another test concerns NCI-H226 lung. The conditions noted are these: 10 µM unless noted.
For the next test, the system named is NCI-H322M lung. The conditions noted are these: 10 µM unless noted.
The subject of another test is HOP-92 NSCLC. The conditions noted are these: 10 µM.
Another test has as its system NCI-H522 lung. As to conditions: 10 µM.
The next test deals with A549/ATCC NSCLC. The conditions noted are these: 10 µM unless noted.
In another test the test system is 786-0 renal. The conditions noted are these: 10 µM unless noted.
The subject of a further test is COLO 205 colon. The conditions noted are these: 10 µM unless noted.
In a further test the test system is NCI-H460 lung. As to conditions: 10 µM unless noted.

Compounds without any hit were thinned out: in the full panel of roughly 83,000, 20% have a hit.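 Values shown are percent growth following 48 h exposure of cells in 96-well plates to a single concentration of compound; below 10 was considered active.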 Values without a mark were called inactive. Calls of active or inactive are those of the source.

On to `O=C(/C=C/c1ccc(Br)cc1)c1ccccc1`, for which the growth in the test with NCI-H23 lung was 97.9%; in the test on NCI-H226 lung, 90.8%; in the test with NCI-H322M lung, 106%; with HOP-92 NSCLC, 96.2%; in the test on NCI-H522 lung it was 77.8%; in the test with A549/ATCC NSCLC, 73%. The growth is 85.1% with 786-0 renal and 109% in the test with COLO 205 colon.

`O=C(Nc1ccccc1)Nc1ccc(Nc2ncnc3sc4c(c23)CCCC4)cc1`: the growth in the test on NCI-H23 lung is 100%; in the test with NCI-H226 lung, 89.9%; in the test with NCI-H322M lung it was 106%; in the test with HOP-92 NSCLC, 101%; with NCI-H522 lung, 93%; with A549/ATCC NSCLC, 73.9%. Further, the growth with 786-0 renal is 110%.

As for `O=C1NCCN1/N=C/c1c(Cl)nc2n1CCS2`, the growth was 106% with NCI-H23 lung; 151% with NCI-H226 lung; 94.6% in the test with NCI-H322M lung; 51.3% with HOP-92 NSCLC; 34.3% in the test on NCI-H522 lung; 113% in the test with A549/ATCC NSCLC. Further, the results for the growth in the test on 786-0 renal and in the test on COLO 205 colon were 90% and 133%, respectively.

Turning to `COc1cc(-c2nc3c(c(C)nc4c3nnn4-c3ccccc3)c(=O)o2)cc(OC)c1OC`, the growth is 115% with NCI-H23 lung; 104% with NCI-H226 lung; 104% in the test on NCI-H322M lung; 103% with HOP-92 NSCLC; 103% in the test on NCI-H522 lung; 112% in the test on A549/ATCC NSCLC. Besides, the growth in the test on 786-0 renal was 104%; with COLO 205 colon, 113%.

As for `CCCCCc1ccnc(CC(=O)c2ccc(OC)cc2)c1`, the growth in the test on NCI-H23 lung is 93.8%; in the test on NCI-H226 lung, 88.6%; in the test with NCI-H322M lung, 104%; in the test on HOP-92 NSCLC, 69.5%; in the test on NCI-H522 lung, 66.6%; with 786-0 renal, 98.9%. Also, the growth in the test on COLO 205 colon was 87.3%.

With `COc1cc(/C=C/C(=O)c2ccc(F)cc2)ccc1OCCCCOc1cc2c(cc1OC)C(=O)N1CCCC1C=N2` (centres undefined), the growth in the test with NCI-H23 lung is -33.9% (active); in the test with NCI-H226 lung, -8.87% (active); in the test with NCI-H322M lung, 88.1%; with NCI-H460 lung, -49.5% (active); with HOP-92 NSCLC, -43.9% (active); in the test on NCI-H522 lung it was -61.1% (active). Also, the growth in the test on A549/ATCC NSCLC was 45.9%; in the test on COLO 205 colon it was -45.2% (active).

As to `COc1cc2c(cc1OC)C(Cc1cc(OC)c(OC)cc1[N+](=O)[O-])=NCC2`, the growth was 67.5% in the test on NCI-H23 lung; 88.7% with NCI-H226 lung; 94.9% in the test on NCI-H322M lung; 48.5% in the test on HOP-92 NSCLC; 82.6% with NCI-H522 lung; 90% in the test on A549/ATCC NSCLC. The growth with 786-0 renal is 87.6%; with COLO 205 colon, 94.9%.

For `CCOP1(=O)CC(C)=C(Cl)C(P(=O)(O)O)C1` (centres undefined), the growth is 93.3% in the test on NCI-H23 lung; 99.9% in the test on NCI-H226 lung; 108% in the test with NCI-H322M lung; 114% in the test on NCI-H460 lung; 89.1% in the test with HOP-92 NSCLC; 89.7% with NCI-H522 lung. Further, the values for the growth with A549/ATCC NSCLC and in the test on COLO 205 colon were 94.8% and 110%, respectively.

Turning to `COc1ccccc1Cn1cc2c(c1)-c1oncc1CC2`, the growth was 20.6% in the test on NCI-H23 lung; 38.9% in the test with NCI-H226 lung; 24% with NCI-H322M lung; 80.3% in the test with HOP-92 NSCLC; 43.3% in the test with NCI-H522 lung; 28.9% in the test on A549/ATCC NSCLC. Further, the growth with 786-0 renal was 38.6%; in the test with COLO 205 colon, -28.2% (active).

On to `COc1nc(OC)nc(-c2cc(C(=O)c3ccc(Br)cc3)n3cc(C)cc(C)c23)n1`, for which the growth in the test with NCI-H23 lung is 48.1%; in the test with NCI-H226 lung, 34.3%; in the test on NCI-H322M lung it was 81.8%; with HOP-92 NSCLC, 33.9%; in the test on NCI-H522 lung, 57.7%; with A549/ATCC NSCLC, 51.3%. For the same compound, in the test with 786-0 renal, the growth is 12%.

As to `NC(N)=Nc1ccc(/C=C2\C=Cc3ccccc32)cc1`, the growth in the test with NCI-H23 lung was 69.9%; in the test with NCI-H226 lung, 74.6%; in the test with NCI-H322M lung it was 70.5%; in the test on HOP-92 NSCLC it was 9.95% (active); in the test with NCI-H522 lung, 42.7%; in the test on A549/ATCC NSCLC, 78.6%. Moreover, the growth with 786-0 renal was 67.3%; in the test on COLO 205 colon it was -77.9% (active).

Turning to `N=C(N)c1ccc(-c2ccc(-c3ccc(F)cc3)s2)cc1`, the growth in the test on NCI-H23 lung was -91.8% (active); with NCI-H226 lung, -77.3% (active); in the test with NCI-H322M lung, -91.2% (active); in the test on HOP-92 NSCLC it was -86.2% (active); in the test on NCI-H522 lung, -58.9% (active); with A549/ATCC NSCLC, -74.2% (active). Also, the growth in the test with 786-0 renal was -82.1% (active).

Consider `CCOC(=O)C1C(=O)C(=O)N(C(C)C)C1C(=O)OCC` (centres undefined), for which the growth in the test on NCI-H23 lung is 97.3%; with NCI-H226 lung, 100%; in the test on NCI-H322M lung, 104%; in the test on NCI-H460 lung, 106%; in the test on HOP-92 NSCLC, 83%; in the test with NCI-H522 lung it was 118%. Further, the values for the growth with 786-0 renal and in the test on COLO 205 colon were 107% and 118%, respectively.

Take `Cn1cnc2nc[nH]c2c1=S`: the growth with NCI-H23 lung is 98.7%; in the test on NCI-H226 lung, 98.2%; with NCI-H322M lung it was 101%; with NCI-H460 lung, 108%; with HOP-92 NSCLC it was 75.2%; with NCI-H522 lung, 86.5%. The growth in the test on 786-0 renal was 101%; in the test on COLO 205 colon, 116%.

Take `COc1ccc(Cn2cc3c(c2-c2ccccc2)CCc2cnoc2-3)cc1N`: the growth in the test with NCI-H23 lung was 20.5%; with NCI-H226 lung, 13%; in the test with NCI-H322M lung it was 35%; in the test with HOP-92 NSCLC it was 64.1%; in the test on NCI-H522 lung, 33.8%; in the test on A549/ATCC NSCLC it was 29.4%. In addition, the growth in the test with 786-0 renal is 38.8%; with COLO 205 colon it was -24.7% (active).

Turning to `COC(=O)C(C)[C@H]1CC[C@@H]2[C@]1(C)CC=C1[C@]23C=C[C@]2(C[C@@H](OC(C)=O)CC[C@]12C)C(C(=O)OC)C3C(=O)OC` (some centres undefined), the growth in the test on NCI-H23 lung was 92.3%; with NCI-H226 lung it was 89.8%; with NCI-H322M lung it was 102%; in the test with HOP-92 NSCLC, 83.5%; in the test on NCI-H522 lung, 96.8%; with A549/ATCC NSCLC, 91.5%. The growth in the test on 786-0 renal is 105%; in the test on COLO 205 colon, 98.8%.
